According to PubChem BioAssay AID777 (Sanford-Burnham Center for Chemical Genomics, 2007):
The whole screen tested about 96,000 compounds, of which about 19,000 (20%) were called active. A selection follows. A number with no mark means an inactive call.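 The calls were made as follows: active = blocking of liver enzyme CYP2C9 beyond about 50% at 5 µM (limit read from the data); inactive = the rest.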

target: Cytochrome P450 2C9 (Homo sapiens) (UniProt P11712); test: blockers of cytochrome P450 2C9 activity – biochemical, luminescence, ADME assay, primary screen (AID 777); details: CYP2C9 Supersomes, luciferin-H conversion, at 5 µM, active compounds read high
Sequence (P11712 whole entry, looked up): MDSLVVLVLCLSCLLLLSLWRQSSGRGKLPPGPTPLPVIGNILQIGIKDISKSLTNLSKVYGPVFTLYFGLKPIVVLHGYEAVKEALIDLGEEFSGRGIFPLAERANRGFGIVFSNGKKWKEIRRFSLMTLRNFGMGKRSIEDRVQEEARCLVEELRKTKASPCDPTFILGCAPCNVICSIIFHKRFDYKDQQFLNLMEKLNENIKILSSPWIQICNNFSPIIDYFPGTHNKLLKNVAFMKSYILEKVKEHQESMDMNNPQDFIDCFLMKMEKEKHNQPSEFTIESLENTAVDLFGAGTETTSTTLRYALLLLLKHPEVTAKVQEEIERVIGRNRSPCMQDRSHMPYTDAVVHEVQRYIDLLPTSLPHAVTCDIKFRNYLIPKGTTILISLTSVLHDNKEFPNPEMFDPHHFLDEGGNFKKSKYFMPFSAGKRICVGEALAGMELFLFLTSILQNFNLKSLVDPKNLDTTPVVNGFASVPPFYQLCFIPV

Row | SMILES | inhibition
1 | Cn1c2c(c(=O)n(C)c1=O)[C@@H]1c3c(ccc4ccccc34)OC[C@@H]1CO2 | 18.4%
2 | Cn1c(C(=O)OC(C(=O)NC2CCCCC2)c2ccccn2)cc2sccc21 (stereo not given) | -7.2%
3 | COc1ccc(N2C(=O)CCC(C(=O)Nc3ccccn3)C2c2ccc(OC)c(OC)c2)cc1 (stereo not given) | 2.6%
4 | CN1CC(c2ccccc2)C2(COc3ccccc3C2=O)C12C(=O)Nc1ccccc12 (stereo not given) | 20.5%
5 | Cc1cccc(N2C(=O)SC(N(CC(=O)O)c3cccc(C)c3)C2=O)c1 (stereo not given) | 30.8%
6 | CCC(CC)C(=O)Nc1cccc(C(=O)N2CCCC2)c1 | 12.7%
7 | CCN(c1ccccc1)S(=O)(=O)c1cccc(C(=O)O)c1 | 33.3%
8 | O=C1/C(=C/c2cccs2)CCc2ccccc21 | 72.8% (active)
9 | COC(=O)c1sccc1-n1cccc1C(=O)C(=O)N1CCCCC1 | 7.3%
10 | CCC(=O)NNc1cc(=O)c2c(=O)n(C)c(=O)n(C)c2[nH]1 | 4%
11 | COc1ccc(C2N=C(N)N=C(N)N2c2ccccc2)cc1OC (stereo not given) | -7%
12 | COc1ccc(Cl)cc1S(=O)(=O)N1CCN(CC(=O)C(C)(C)C)CC1 | -142%
13 | CCCNC(=O)c1ccc(Cl)c(Cl)c1 | -10.8%
14 | Cc1nnc(SCC(=O)N2CCN(c3ccccc3)CC2)n1-c1ccccc1 | 1.8%
15 | CCOC(=O)c1c(CN2CCOCC2)n(-c2ccccc2)c2ccc(O)cc12 | 38.1%
16 | c1ccc(CCn2nnnc2CN2CCN(C3CCCC3)CC2)cc1 | -1.3%
17 | CSCCC(NS(=O)(=O)c1ccc2c(c1)oc(=O)n2C)C(=O)NC1CCCc2ccccc21 (stereo not given) | -0.6%
18 | CC(=O)Nc1ccc(NC(=O)CSCc2cnn(-c3ccccc3)c2-n2cccc2)cc1 | 86.6% (active)
19 | CC(C)NC(=O)CCCn1c(=S)[nH]c2cc3c(cc2c1=O)OCO3 | 12.3%
20 | CC(C)(CCl)C(=O)Nc1ccc(Sc2ccc(F)cc2)cc1 | 84.9% (active)
21 | COc1cc(/C=N/NC(=O)Nc2ccccc2)ccc1OCCOc1ccccc1C | 11.2%
22 | Cc1ccccc1-c1ccc(Nc2ccc(C(=O)N3CCOCC3)cc2)nn1 | 34.1%
23 | Cc1nn2c3ccccc3nc2n(C)c1=O | -5.7%
24 | CC(C)c1ccc(C(=O)NCCCc2ccccc2)cc1 | 37.2%

Row | SMILES | inhibition
25 | O=C(NCc1ccco1)c1cccn2c(=O)c3c4c(sc3nc12)CCCC4 | 59.8% (active)
26 | COc1cc(C(=O)OC(C)C(=O)NCC2CCCCC2)cc(NC(=O)c2ccco2)c1OC (stereo not given) | 81.6% (active)
27 | O=C(NCCCN1CCCCC1)c1ccc2c(c1)NC(=O)C(N1CCOCC1)S2 (stereo not given) | -7.1%
28 | Cc1ccc(-n2c(=O)c(C#N)cc3c(=O)n4ccccc4nc32)cc1C | -2.8%
29 | CC(C)(O)C#Cc1ccc(C(=O)N2CCC(C(N)=O)(N3CCCCC3)CC2)cc1 | 27.6%
30 | CCOC(=O)CSc1nnc(NC(=O)c2cccc(S(=O)(=O)N3CCCC3)c2)s1 | 14.4%
31 | COc1ccc(CN2CCCCC2C)cc1OC (stereo not given) | -9.7%
32 | COC(=O)CNC(=O)c1ccc2c(c1)S(=O)(=O)c1ccccc1C2=O | -14.1%
33 | O=C(Nc1ccc2c(c1)OCO2)C1CC(c2c(F)cccc2Cl)=NO1 (stereo not given) | -159%
34 | CC(C)N(c1ccccc1)c1ncnc(NCCC(=O)O)c1[N+](=O)[O-] | -1.4%
35 | COc1cccc(N2C(=O)CC(N3CCN(S(=O)(=O)c4ccccc4)CC3)C2=O)c1 (stereo not given) | 6.5%
36 | CN1CCN(CC(=O)Nc2sc3c(c2C#N)CCC(C(C)(C)C)C3)CC1 (stereo not given) | 33.8%
37 | CCOC(=O)c1[nH]c2ccc(OC)cc2c1NC(=O)CCN1CCN(Cc2ccccc2)CC1 | 11.4%
38 | Cc1ccccc1CSc1nnc(-c2ccccn2)n1N | -28.8%
39 | Cc1cc2c(cc1C)NC(c1ccccn1)C1=C(CC(C)(C)CC1=O)N2 (stereo not given) | -11.2%
40 | COc1ccc(Oc2c(Cl)cnn(-c3ccccc3)c2=O)cc1 | 18.9%
41 | COCCCNCC(=O)Nc1sc(C)c(C)c1C(=O)OC | 39.5%
42 | Cc1occc1C(=O)Nc1nnc(C2CCCCC2)s1 | 0.6%
43 | COc1ccc(/C=N/Nc2nc3ccccc3o2)cc1OC | -48.5%
44 | CCOC(=O)CSc1nccc(N(C)C)c1C#N | -35%
45 | O=S(=O)(Nc1ccccn1)c1ccc(Oc2ccccc2)cc1 | 81.4% (active)
46 | Cc1ccc(CNC(=O)c2ccccc2CCc2ccccc2)cc1 | 29.1%
47 | COc1ccccc1OCCOc1ccc(/C=N/n2cnnc2)cc1 | 44.5%
48 | COc1cccc(NC(=O)CN(C)S(=O)(=O)c2ccc(C)cc2)c1 | 19%

Row | SMILES | inhibition
49 | COc1ccc(S(=O)(=O)Nc2c(C)n(C)n(-c3ccccc3)c2=O)cc1 | -4.2%
50 | CCOc1cc2[nH]c(=S)n(CCN3CCCCC3C)c(=O)c2cc1OCC (stereo not given) | 17.7%
51 | CCCn1c(=O)c2ccccc2n2c(SCC(=O)/C(C#N)=C(\C)N)nnc12 | 14.3%
52 | O=C(NCc1ccc2c(c1)OCO2)c1cc2c(s1)CS(=O)(=O)C2 | 25%
53 | O=C(CNC(=O)OCc1ccccc1)Oc1cc2oc(=O)cc(-c3ccccc3)c2cc1Cl | 75.7% (active)
54 | Cc1ncn(C23CC4CC(CC(O)(C4)C2)C3)n1 | 10.7%
55 | O=C(O)C1CC=CCC1C(=O)NCCc1ccccc1 (stereo not given) | -21.1%
56 | CC1CCc2c(sc(NC(=O)c3ccc(Cn4cc(Br)cn4)o3)c2C(N)=O)C1 (stereo not given) | 81.5% (active)
57 | CC(C)CNC(=O)COC(=O)/C=C/c1ccccc1[N+](=O)[O-] | -41.6%
58 | CCOC(=O)C1CCCN(C(=O)c2sc3nc(C)nc(N4CCOCC4)c3c2C)C1 (stereo not given) | 23.1%
59 | Cc1[nH]n(-c2ccccc2)c(=O)c1CCOC(=O)c1ccc(C(F)(F)F)cc1 | -11.8%
60 | O=C(Nc1cccnc1)c1noc2c1CCCCC2 | 33.5%
61 | Cc1cc(C)n(C(=O)c2ccc(C)c(S(=O)(=O)N3CCOCC3)c2)n1 | 66.3% (active)
62 | CCn1c(C)nc2c1C(=O)c1ccccc1C2=O | -0.9%
63 | COc1ccc(N2CCN(Cc3ccc(Br)s3)CC2)cc1 | 78.3% (active)
64 | Cc1ccccc1N1C(=O)C2ON(c3ccccc3)C(c3ccncc3)C2C1=O (stereo not given) | 65.9% (active)
65 | Cc1cc(C)nc(SCc2nnc(SCC(=O)OC3CCCCC3)o2)n1 | 7%
66 | C=CCN1C(=O)C(Cc2cccc(Cl)c2)S/C1=N/N=C/c1ccco1 (stereo not given) | -2.7%
67 | Cc1nnc(SCC(=O)N2CCc3ccccc3C2)s1 | 0%
68 | O=C(NCc1cccnc1)c1cn(-c2ccccc2)nc1-c1cccs1 | 95.7% (active)
69 | Cc1nc(NCc2ccccc2)c(C(N)=O)c2c1COC(C)(C)C2 | 2.7%
70 | COc1ccc(Cc2nnnn2CC(=O)O)cc1 | -11.9%
71 | CC(C)c1ccc(Nc2ncccc2C#N)cc1 | 3.6%
72 | COc1c(C(=O)N2CCCC2)ccc2ccccc12 | -19.3%

Row | SMILES | inhibition
73 | COC(=O)c1sccc1NC(=O)c1csc2c1CCCC2 | 13.7%
74 | COc1ccc(N2CCN(C(=O)CCc3nc(-c4ccc(C)cc4)no3)CC2)cc1 | 51.2% (active)
75 | CCn1c(-c2ccoc2C)n[nH]c1=S | 2.9%
76 | CCC(C)(C)n1nnnc1C(c1cccs1)N1CCN(Cc2ccccc2)CC1 (stereo not given) | 43.4%
77 | Cc1ccc(N(CC(O)CN2CCCC2)S(=O)(=O)c2ccccc2)cc1 (stereo not given) | 27.2%
78 | Fc1ccc(N2CCN(Cc3cnc(Oc4ccc(Br)cc4)s3)CC2)cc1 | 19.7%
79 | CC(C)c1ccc(-c2noc(C3CCCN(S(C)(=O)=O)C3)n2)cc1 (stereo not given) | 52.2% (active)
80 | CSC1=N/C(=C\c2ccc3c(c2)OCO3)C(=O)S1 | 1.7%
81 | O=C(CCc1ccc(S(=O)(=O)NC2CCCCC2)cc1)NCc1ccccc1 | 86.2% (active)
82 | N/C(=N\OC(=O)c1cc(-c2ccccc2)nc2ccccc12)c1ccncc1 | 97.7% (active)
83 | Cc1ccc(C(=O)NCC(=O)O)cc1S(=O)(=O)N1CCCCC1 | 3.8%
84 | O=C(Cc1ccc(S(=O)(=O)N2CCCC2)s1)NC1CCCCCC1 | 35.1%
85 | Cc1c(NC(=O)C(C)OC(=O)c2cc3c4ccccc4n(C)c3s2)c(=O)n(-c2ccccc2)n1C (stereo not given) | -4.5%
86 | Cc1noc(C)c1C(=O)Nc1ccccn1 | 3.8%
87 | O=C(Cn1cc(/C=N/NC(=O)c2cccc(C(F)(F)F)c2)c2ccccc21)Nc1ccc(F)cc1 | 23.8%
88 | O=C(CN1CCCCCC1)Nc1ccc(Br)cc1Br | 16.5%
89 | Cc1cccc(NC(=O)CSc2nc3c(c(=O)[nH]2)CCCC3)c1C | 35.7%
90 | CCc1ccc(NC(=O)CSc2nc3ccccc3c(=O)n2CCN2CCOCC2)cc1 | 47.5%
91 | Cc1ccc(N(CC(=O)Nc2cc(C)cc(C)c2)S(=O)(=O)c2cccc3nonc23)cc1 | 48.7%
92 | O=C(Nc1ccc2c(c1)OCCO2)c1ccc(Cl)c(S(=O)(=O)N2CCCCC2)c1 | 97.2% (active)
93 | Cc1cc(C(=O)COC(=O)c2cccs2)c(C)n1-c1c(C)n(C)n(-c2ccccc2)c1=O | 15.4%
94 | CCCc1nc2ccccc2c(=O)n1NC(=O)c1c(O)c2ccccc2[nH]c1=O | 60.6% (active)
95 | Cc1cc(C)cc(NC(=O)C2CCN(c3nc(C)cc(C)n3)CC2)c1 | 15.4%
